From PubChem BioAssay (NCATS) come the findings set out here.

Inconclusive results are not listed. A number with no mark means an inactive call. Calls of active or inactive are those of the source. Calls follow the shape of the dose curve; as a rule, active = well fitted inhibition curve with a large enough effect in the signal ratio, with a control signal flat (not every such curve was filed as active); inconclusive = small, poorly fitted or top-dose-only effect, or effect the other way, or a change in a side signal; inactive = no such curve, though single readings can be large or run the other way; the % refers to the signal ratio.

The target in this assay is Peroxisome proliferator-activated receptor delta (Homo sapiens) (UniProt Q03181). Put plainly: qHTS assay for small molecule antagonists of peroxisome proliferator-activated receptor delta signaling (AID 588535). Conditions: HEK293T PPARd-UAS-bla, beta-lactamase FRET ratio, 18 h; series mostly up to 76.7 µM; activity change, negative = inhibition: at the top concentration. An excerpt: NIH Chemical Genomics Center [NCGC] U.S. Environmental Protection Agency [EPA] National Institutes of Environmental Health Sciences [NIEHS] National Toxicology Program [NTP] NCGC Assay Overview The Peroxisome proliferator-activated receptors (PPARs) are lipid-activated transcription factors of the nuclear receptor superfamily with three distinct subtypes namely PPAR alpha, PPAR delta (also called PPAR beta) and PPAR gamma. All these subtypes heterodimerizes with Retinoid X receptor (RXR) and have different physiological functions. […] This role of PPAR delta implicates the potential use of its ligands in the treatment of metabolic disorders.
Peroxisome proliferator-activated receptor delta (Homo sapiens), sequence (Q03181 whole entry, looked up): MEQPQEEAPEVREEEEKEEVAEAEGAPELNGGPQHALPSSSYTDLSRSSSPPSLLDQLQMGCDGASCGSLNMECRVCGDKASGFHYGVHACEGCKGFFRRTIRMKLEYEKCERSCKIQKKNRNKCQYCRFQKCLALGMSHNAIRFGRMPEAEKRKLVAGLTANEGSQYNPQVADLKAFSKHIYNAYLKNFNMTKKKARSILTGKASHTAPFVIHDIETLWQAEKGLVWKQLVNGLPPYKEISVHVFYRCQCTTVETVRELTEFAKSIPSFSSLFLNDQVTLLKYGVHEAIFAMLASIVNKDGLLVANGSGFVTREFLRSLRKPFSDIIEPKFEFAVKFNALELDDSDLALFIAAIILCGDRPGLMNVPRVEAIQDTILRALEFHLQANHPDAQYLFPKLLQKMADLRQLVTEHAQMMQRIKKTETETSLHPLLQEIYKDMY
NCGC Assay Protocol Summary Using a beta-lactamase reporter-gene under control Peroxisome Proliferator-Activated Receptor delta (PPAR-delta) response element, a cell-based assay [GeneBLAzer (PPAR-delta-UAS-bla assay developed by Invitrogen] was used to measure PPAR-delta ligands signaling. GeneBLAzer PPAR-delta-UAS-bla HEK293T cells were used with assay medium containing 2% charcoal/dextran FBS. The assay was performed in clear bottom black Greiner 1536-well plates. Library compounds were measured for their ability to inhibit the reporter gene activity. Compounds were screened in a titration series in 1536-well format. The fluorescence intensity (405 nm excitation, 460/530 nm emission) was measured using an EnVision plate reader. […] Concentration-response titration points for each compound were fitted to the Hill equation yielding concentrations of half-maximal inhibition (IC50) and maximal response (efficacy) values. qHTS protocol for PPAR-delta beta-lactamase assay in antagonist mode [Step] [Parameter] [Value] [Description] 1. Reagent; 5 uL; 4000 cells/well 2. Incubation; 37 C for 5 hrs 3. Compounds; 23 nL; 0.59 nM to 92 uM 4. […] Incubation; 37 C for 18 hrs 7. Detection reagent; 1 uL of CCF4-dye 8. Incubation; RT for 2 hrs 9. Detection; Fluorescence; Envision plate reader
In general terms: Quantitative high-throughput screening tests each substance at several concentrations.
With `CCCNC(=O)NS(=O)(=O)c1ccc(Cl)cc1`, the “activity change, negative = inhibition” value was 9.26%.
Turning to `O=c1c(-c2ccc(O)cc2)coc2cc(O)ccc12`, the result was inactive.
In the case of `O=C(O)c1cc(-c2ccccc2)nc2ccccc12`, the “activity change, negative = inhibition” value is -1.15%.
In the case of `O=c1[nH]cnc2c1ncn2[C@H]1CC[C@@H](CO)O1`, the “activity change, negative = inhibition” value was 28.4%.
Still for that read-out and setting: with `CN(C)CCC(c1ccccc1)c1ccccn1` (stereo unspecified) the figure was 4.69%; with `CC(C)OC(=O)C(C)(C)Oc1ccc(C(=O)c2ccc(Cl)cc2)cc1`, 8.22%.
For `O=C(O)Cc1cccc2ccccc12`, the outcome was inactive.
Consider `CC(=O)N[C@@H](CS)C(=O)O`, for which the “activity change, negative = inhibition” value was -7.04%.
Consider `O=c1c(O)c(-c2ccc(O)cc2)oc2cc(O)cc(O)c12`, for which the result was inactive.
On the same count and under the same terms, with `O=C1NC(=O)C(c2ccccc2)(c2ccccc2)N1` the entry was “inactive”.
`CC(=O)c1ccc(S(=O)(=O)NC(=O)NC2CCCCC2)cc1`: the outcome was inactive.
